From PubChem BioAssay (Tox21)
Results filed as inconclusive are left out. The source made the active and inactive calls. Unless noted, calls come from the whole dose curve; as a rule, active = well fitted curve in the direction sought with a large enough effect in the repeat runs; inconclusive = weak or mixed curves; inactive = no such curve, though single readings can be large; an effect the other way counts as inactive or inconclusive.

Assays:
[1] = qHTS assay to identify small molecule agonists of the TGF-beta/Smad signaling pathway - cell viability counter screen (AID 1346829); note: top concentration of the series differs between compounds; nearly all actives have a fitted effect of over 45% in size
Summary of the method: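 SBE-bla HEK 293T cells plated overnight, compound exposure 5 hr at 37 C. Viability read in the same wells by CellTiter-Glo luminescence after 30 min at room temperature, following the beta-lactamase read.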

[2] = qHTS assay to identify small molecule agonists of the TGF-beta/Smad signaling pathway (AID 1346859; active = well fitted activation curve with a large enough effect in the signal ratio in the repeat runs, not every such curve was filed as active; the % refers to the signal ratio; note: series mostly up to about 77 µM)
Summary of the method: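 Beta-lactamase reporter activity downstream of Smad binding elements was measured in stably transfected HEK 293T cells; compounds were incubated for 5 hr, substrate for 2 hr at room temperature.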

[3] = target: Thyrotropin-releasing hormone receptor (Homo sapiens) (UniProt P34981); assay: qHTS assay to identify small molecule antagonists of the thyrotropin-releasing hormone receptor (TRHR) signaling pathway (AID 1346877; active = well fitted inhibition curve with a large enough effect in the repeat runs, not every such curve was filed as active; note: series mostly up to about 51 µM)
Summary of the method: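 Screening used HEK293 cells engineered with TRHR, with a brief 5 min room-temperature compound exposure preceding addition of TRH to 1 nM. The read-out was kinetic calcium-dye fluorescence, concentration-response from 15 doses in triplicate.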

[4] = Human pregnane X receptor (PXR) small molecule agonists, qHTS cell viability counter screen (AID 1346977); note: nearly all actives have a fitted effect of over 50% in size
Summary of the method: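 After a 5hr pre-incubation, PXR-Luc HepG2 cells received compounds plus positive control in DMSO and were kept 24hr at 37C. Cell viability was quantified by fluorescence from CellTiter-Fluor added for the final hour.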

[5] = Caspase-3/7 induction in HepG2 cells by small molecules, qHTS assay (AID 1346978); note: nearly all actives have a fitted effect of over 15% in size
Summary of the method: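 Caspase-3/7 induction was measured by Caspase-Glo 3/7 luminescence (30 min, room temperature) after a 17 hr compound exposure of wild-type HepG2 cells seeded at 2,000 per well and pre-incubated 5 hr.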

[6] = Caspase-3/7 induction in CHO-K1 cells by small molecules, qHTS cell viability counter screen (AID 1346979); note: nearly all actives have a fitted effect of over 35% in size
Summary of the method: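 Multiplexed with Caspase-Glo 3/7 in CHO-K1 cells, this counter screen added CellTiter-Fluor after 16hr of compound exposure and recorded fluorescence 1hr later.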

[7] = Caspase-3/7 induction in CHO-K1 cells by small molecules, qHTS assay (AID 1346980); note: nearly all actives have a fitted effect of over 15% in size
Summary of the method: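 Luminescent Caspase-Glo 3/7 read (30min, room temperature) quantified apoptosis induction. Cells were wild-type CHO-K1, treated with compound for 17hr at 37 C and 5% CO2.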

[8] = target: Nuclear receptor subfamily 1 group I member 2 (Homo sapiens) (UniProt O75469); assay: Human pregnane X receptor (PXR) small molecule agonists, qHTS assay (AID 1346982); note: nearly all actives have a fitted effect of over 35% in size; note: potency is the fitted concentration of half-maximal effect
Summary of the method: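 We seeded PXR-Luc HepG2 cells in assay medium containing 5% charcoal-stripped FBS, added compounds 5 hr later, incubated 24 hr, and read luminescence with ONE-Glo reagent.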

[9] = target: Cytochrome P450 2D6 (Homo sapiens) (UniProt P10635); assay: Cytochrome P450 Family 2 Subfamily D Member 6 (CYP2D6) small molecule antagonists: luciferase reporter qHTS assay (AID 1671196); note: nearly all actives have a fitted effect of over 50% in size; note: potency is the fitted concentration of half-maximal effect; for activity change, negative = inhibition: series mostly up to about 120 µM
Summary of the method: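 Luminescence (RLU), read 20 min after detection reagent, indicated CYP2D6 conversion of proluciferin to luciferin during a 1 h NADPH-dependent reaction at room temperature.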

[10] = target: Cytochrome P450 2C19 (Homo sapiens) (UniProt P33261); assay: Cytochrome P450 Family 2 Subfamily C Member 19 (CYP2C19) small molecule antagonists: luciferase reporter qHTS assay (AID 1671197); note: nearly all actives have a fitted effect of over 65% in size; note: potency is the fitted concentration of half-maximal effect; for activity change, negative = inhibition: series mostly up to about 120 µM
Summary of the method: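 P450-Glo CYP2C19 system: enzyme-substrate mix with compound 10 min at room temperature, then NADPH regeneration solution, 1 h at 37C. Proluciferin-to-luciferin conversion detected by luminescence after 20 min with detection reagent; ketoconazole as positive control.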

[11] = target: Cytochrome P450 2C9 (Homo sapiens) (UniProt P11712); assay: Cytochrome P450 Family 2 Subfamily C Member 9 (CYP2C9) small molecule antagonists: luciferase reporter qHTS assay (AID 1671198); note: series mostly up to about 120 µM; nearly all actives have a fitted effect of over 50% in size
Summary of the method: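 Enzyme-substrate mix preincubated with compound 10 min at room temperature; reaction started with NADPH regeneration solution, 1 h 37C. Luminescent luciferin product read after 20 min detection reagent.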

[12] = target: Cytochrome P450 1A2 (Homo sapiens) (UniProt P05177); assay: Cytochrome P450 Family 1 Subfamily A Member 2 (CYP1A2) small molecule antagonists: luciferase reporter qHTS assay (AID 1671199); note: nearly all actives have a fitted effect of over 50% in size; note: potency is the fitted concentration of half-maximal effect; for activity change, negative = inhibition: series mostly up to about 120 µM
Summary of the method: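 CYP1A2 turnover of a luminogenic substrate was quantified after 1 h with NADPH regeneration at room temperature. Furafylline served as positive control.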

[13] = target: Voltage-gated inwardly rectifying potassium channel KCNH2 (Homo sapiens) (UniProt Q12809); assay: Human Ether-a-go-go-Related Gene (hERG) channel small molecule antagonists: fluorescence cell-based qHTS assay (AID 1671200)
Summary of the method: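 Cell line hERG-U2OS; dye FluxOR II, 1 h RT dark; Tl+ stimulus; ex 480/em 540 nm, read each second for 2 min.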

[14] = target: Cytochrome P450 3A4 (Homo sapiens) (UniProt P08684); assay: Cytochrome P450 Family 3 Subfamily A Member 4 (CYP3A4) small molecule antagonists: luciferase reporter qHTS assay (AID 1671201); note: nearly all actives have a fitted effect of over 50% in size; note: potency is the fitted concentration of half-maximal effect; for activity change, negative = inhibition: series mostly up to about 120 µM
Summary of the method: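 Room-temperature assay throughout: 10 min compound–enzyme/substrate preincubation, 1 h reaction after NADPH regeneration solution, 20 min detection. Luciferin formed from proluciferin substrate is quantified by luminescence.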

[15] = target: Thyrotropin-releasing hormone receptor (Homo sapiens) (UniProt P34981); assay: qHTS assay to identify small molecule agonists of the thyrotropin-releasing hormone receptor (TRHR) signaling pathway (AID 1346891; calls by dose curve;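 note: HEK293 cells expressing TRHR with calcium dye readout; series mostly up to about 58 µM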)
Summary of the method: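 Overnight-plated (18 h, 37 °C, 5% CO2) TRHR-Hek293 cells; 2 h calcium dye at 37 °C; compound in DMSO; 3-min kinetic fluorescence read.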

[16] = Caspase-3/7 induction in HepG2 cells by small molecules, qHTS cell viability counter screen (AID 1346981); note: series mostly up to about 92 µM; nearly all actives have a fitted effect of over 30% in size
Summary of the method: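 Multiplexed with the caspase-3/7 assay: HepG2 cells, 16 hr compound treatment, CellTiter-Fluor viability detection by fluorescence.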

[17] = target: Nuclear receptor subfamily 1 group I member 2 (Rattus norvegicus) (UniProt Q9R1A7); assay: Rat pregnane X receptor (rPXR) activation by small molecules, qHTS assay (AID 1346983); details: rPXR luciferase reporter cells, One-Glo luminescence, 24 h; max activation: stronger effect = higher value; note: nearly all actives have a fitted effect of over 20% in size
Summary of the method: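 Luminescent readout (One-Glo luciferase, 30 min room temperature) followed 24 hr compound treatment at 37 C of rPXR cells plated 2,000 per well and preincubated 5hr; qHTS format with compounds delivered in DMSO.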

[18] = target: Nuclear receptor subfamily 1 group I member 2 (Homo sapiens) (UniProt O75469); assay: CYP3A4 induction through human pregnane X receptor (PXR) by small molecules, qHTS assay (AID 1346984); note: nearly all actives have a fitted effect of over 40% in size
Summary of the method: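 qHTS, concentration-response format: HepG2 DPX-2 line, PXR/CYP3A4-luc. Exposure 24 h, 37C. Substrate Luciferin-IPA 3uM final, 3 h. Detection One-Glo, 30 min RT.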

[19] = target: Nuclear receptor subfamily 1 group I member 2 (Homo sapiens) (UniProt O75469); assay: Human pregnane X receptor (PXR) activation by small molecules, qHTS assay (AID 1346985); note: nearly all actives have a fitted effect of over 40% in size
Summary of the method: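 DPX-2 cells (HepG2 co-transfected with a PXR response element and a CYP3A4-promoter luciferase construct) were seeded at 2,000 per well, rested 5 hr at 37C, then exposed to DMSO-dissolved compounds for 24 hr. Activation was read as luciferase luminescence.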
% is set by controls: 0 for no effect and ±100 for the full control effect.

Chain of Cytochrome P450 2D6 (Homo sapiens) (P10635 whole entry, looked up): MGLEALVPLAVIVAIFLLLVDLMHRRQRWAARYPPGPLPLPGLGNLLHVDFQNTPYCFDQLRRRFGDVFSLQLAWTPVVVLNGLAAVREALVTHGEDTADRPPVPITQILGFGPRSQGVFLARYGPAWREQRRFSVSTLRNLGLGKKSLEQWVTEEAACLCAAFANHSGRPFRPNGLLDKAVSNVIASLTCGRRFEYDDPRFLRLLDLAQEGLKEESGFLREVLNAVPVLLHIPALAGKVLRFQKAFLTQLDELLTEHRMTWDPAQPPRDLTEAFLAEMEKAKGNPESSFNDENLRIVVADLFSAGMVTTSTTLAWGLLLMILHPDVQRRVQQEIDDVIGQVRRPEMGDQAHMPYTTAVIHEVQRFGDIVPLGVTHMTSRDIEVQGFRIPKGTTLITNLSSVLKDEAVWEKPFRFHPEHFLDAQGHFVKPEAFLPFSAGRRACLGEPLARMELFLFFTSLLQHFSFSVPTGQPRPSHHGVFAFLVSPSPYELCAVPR
Chain of Thyrotropin-releasing hormone receptor (Homo sapiens) (P34981 whole entry, looked up): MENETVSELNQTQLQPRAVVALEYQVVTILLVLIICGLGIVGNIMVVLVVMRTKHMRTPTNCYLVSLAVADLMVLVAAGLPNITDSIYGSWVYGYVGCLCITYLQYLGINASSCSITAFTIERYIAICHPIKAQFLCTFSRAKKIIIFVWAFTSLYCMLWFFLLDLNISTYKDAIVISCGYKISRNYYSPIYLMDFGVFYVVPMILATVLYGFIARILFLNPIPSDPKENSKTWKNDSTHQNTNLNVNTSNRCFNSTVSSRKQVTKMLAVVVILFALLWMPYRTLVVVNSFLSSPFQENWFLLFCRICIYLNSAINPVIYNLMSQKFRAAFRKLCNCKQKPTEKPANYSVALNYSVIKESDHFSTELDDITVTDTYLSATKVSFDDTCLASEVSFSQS
Chain of Voltage-gated inwardly rectifying potassium channel KCNH2 (Homo sapiens) (Q12809 whole entry, looked up): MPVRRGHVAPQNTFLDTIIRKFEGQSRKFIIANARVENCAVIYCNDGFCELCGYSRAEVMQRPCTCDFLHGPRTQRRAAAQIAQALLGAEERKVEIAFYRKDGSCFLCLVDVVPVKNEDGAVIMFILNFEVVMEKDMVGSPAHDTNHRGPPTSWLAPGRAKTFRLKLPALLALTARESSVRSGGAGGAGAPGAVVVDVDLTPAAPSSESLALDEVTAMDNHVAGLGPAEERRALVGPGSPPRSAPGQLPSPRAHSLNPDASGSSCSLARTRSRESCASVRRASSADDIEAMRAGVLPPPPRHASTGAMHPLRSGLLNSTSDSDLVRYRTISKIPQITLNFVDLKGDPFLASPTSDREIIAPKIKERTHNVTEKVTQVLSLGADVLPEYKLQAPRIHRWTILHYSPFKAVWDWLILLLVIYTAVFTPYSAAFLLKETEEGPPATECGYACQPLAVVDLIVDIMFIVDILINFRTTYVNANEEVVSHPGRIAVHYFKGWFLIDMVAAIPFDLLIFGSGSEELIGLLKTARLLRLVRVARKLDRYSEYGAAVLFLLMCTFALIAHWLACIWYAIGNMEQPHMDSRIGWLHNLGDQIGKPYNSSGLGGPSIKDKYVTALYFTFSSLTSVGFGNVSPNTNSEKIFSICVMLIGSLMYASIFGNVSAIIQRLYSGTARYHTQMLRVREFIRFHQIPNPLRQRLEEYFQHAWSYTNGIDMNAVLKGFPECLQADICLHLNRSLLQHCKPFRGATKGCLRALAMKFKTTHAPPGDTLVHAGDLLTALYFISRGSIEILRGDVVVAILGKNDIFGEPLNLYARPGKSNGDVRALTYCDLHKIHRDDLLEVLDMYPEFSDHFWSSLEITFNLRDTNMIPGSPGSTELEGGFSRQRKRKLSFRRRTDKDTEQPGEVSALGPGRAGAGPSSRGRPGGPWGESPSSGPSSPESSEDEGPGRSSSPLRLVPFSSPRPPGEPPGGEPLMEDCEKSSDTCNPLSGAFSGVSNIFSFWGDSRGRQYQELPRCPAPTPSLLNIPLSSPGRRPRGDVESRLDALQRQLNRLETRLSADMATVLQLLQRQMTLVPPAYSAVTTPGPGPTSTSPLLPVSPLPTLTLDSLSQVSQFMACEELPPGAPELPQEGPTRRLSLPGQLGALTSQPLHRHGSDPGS
Chain of Nuclear receptor subfamily 1 group I member 2 (Rattus norvegicus) (Q9R1A7 whole entry, looked up): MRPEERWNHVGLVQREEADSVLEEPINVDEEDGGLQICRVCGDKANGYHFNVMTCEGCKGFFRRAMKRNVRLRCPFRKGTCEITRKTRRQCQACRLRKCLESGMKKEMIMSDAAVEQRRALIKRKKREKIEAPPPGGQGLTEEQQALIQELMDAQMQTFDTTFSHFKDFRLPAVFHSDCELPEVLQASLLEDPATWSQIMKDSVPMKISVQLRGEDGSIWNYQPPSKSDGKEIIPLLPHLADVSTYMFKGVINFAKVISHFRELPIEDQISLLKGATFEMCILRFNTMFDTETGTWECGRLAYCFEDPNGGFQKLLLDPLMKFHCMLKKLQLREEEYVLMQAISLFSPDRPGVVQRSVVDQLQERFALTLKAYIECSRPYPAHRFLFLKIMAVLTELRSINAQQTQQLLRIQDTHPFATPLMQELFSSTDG
Chain of Nuclear receptor subfamily 1 group I member 2 (Homo sapiens) (O75469 whole entry, looked up): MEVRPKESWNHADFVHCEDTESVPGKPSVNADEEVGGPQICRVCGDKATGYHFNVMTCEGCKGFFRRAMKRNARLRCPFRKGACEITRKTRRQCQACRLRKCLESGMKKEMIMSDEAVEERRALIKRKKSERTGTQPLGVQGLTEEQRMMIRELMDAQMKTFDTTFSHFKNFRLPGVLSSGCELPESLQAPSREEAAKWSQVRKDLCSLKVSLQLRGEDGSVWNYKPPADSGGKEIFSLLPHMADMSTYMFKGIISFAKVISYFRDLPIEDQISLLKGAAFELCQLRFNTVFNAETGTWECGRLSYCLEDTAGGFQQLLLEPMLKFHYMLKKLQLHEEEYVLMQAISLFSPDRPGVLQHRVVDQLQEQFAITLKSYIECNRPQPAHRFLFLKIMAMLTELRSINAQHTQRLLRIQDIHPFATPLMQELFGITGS
Chain of Cytochrome P450 1A2 (Homo sapiens) (P05177 whole entry, looked up): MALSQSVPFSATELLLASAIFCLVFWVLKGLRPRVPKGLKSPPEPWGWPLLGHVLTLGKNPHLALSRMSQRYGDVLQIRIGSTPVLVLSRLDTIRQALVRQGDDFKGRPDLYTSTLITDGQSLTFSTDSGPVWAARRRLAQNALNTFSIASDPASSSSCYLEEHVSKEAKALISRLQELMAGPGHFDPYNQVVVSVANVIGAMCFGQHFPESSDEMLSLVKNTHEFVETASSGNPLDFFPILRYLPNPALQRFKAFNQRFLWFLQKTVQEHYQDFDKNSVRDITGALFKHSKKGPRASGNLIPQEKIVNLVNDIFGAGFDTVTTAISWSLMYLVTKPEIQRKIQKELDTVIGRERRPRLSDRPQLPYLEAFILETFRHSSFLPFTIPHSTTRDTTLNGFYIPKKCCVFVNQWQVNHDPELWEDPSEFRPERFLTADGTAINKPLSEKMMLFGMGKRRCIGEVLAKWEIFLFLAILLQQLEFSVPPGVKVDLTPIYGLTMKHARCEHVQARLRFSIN
Chain of Cytochrome P450 2C9 (Homo sapiens) (P11712 whole entry, looked up): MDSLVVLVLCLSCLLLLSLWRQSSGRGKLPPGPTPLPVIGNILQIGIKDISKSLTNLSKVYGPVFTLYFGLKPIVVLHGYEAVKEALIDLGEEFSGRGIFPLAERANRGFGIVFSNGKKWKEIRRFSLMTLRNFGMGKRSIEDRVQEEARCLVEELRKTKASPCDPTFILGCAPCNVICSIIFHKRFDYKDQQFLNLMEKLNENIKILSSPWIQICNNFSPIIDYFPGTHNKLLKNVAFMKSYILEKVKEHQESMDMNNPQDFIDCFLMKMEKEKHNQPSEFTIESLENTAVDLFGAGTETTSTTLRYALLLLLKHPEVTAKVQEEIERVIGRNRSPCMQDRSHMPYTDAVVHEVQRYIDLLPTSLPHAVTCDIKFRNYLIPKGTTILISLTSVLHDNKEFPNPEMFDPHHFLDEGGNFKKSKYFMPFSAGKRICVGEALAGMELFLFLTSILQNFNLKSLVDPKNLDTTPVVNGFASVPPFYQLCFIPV
Chain of Cytochrome P450 2C19 (Homo sapiens) (P33261 whole entry, looked up): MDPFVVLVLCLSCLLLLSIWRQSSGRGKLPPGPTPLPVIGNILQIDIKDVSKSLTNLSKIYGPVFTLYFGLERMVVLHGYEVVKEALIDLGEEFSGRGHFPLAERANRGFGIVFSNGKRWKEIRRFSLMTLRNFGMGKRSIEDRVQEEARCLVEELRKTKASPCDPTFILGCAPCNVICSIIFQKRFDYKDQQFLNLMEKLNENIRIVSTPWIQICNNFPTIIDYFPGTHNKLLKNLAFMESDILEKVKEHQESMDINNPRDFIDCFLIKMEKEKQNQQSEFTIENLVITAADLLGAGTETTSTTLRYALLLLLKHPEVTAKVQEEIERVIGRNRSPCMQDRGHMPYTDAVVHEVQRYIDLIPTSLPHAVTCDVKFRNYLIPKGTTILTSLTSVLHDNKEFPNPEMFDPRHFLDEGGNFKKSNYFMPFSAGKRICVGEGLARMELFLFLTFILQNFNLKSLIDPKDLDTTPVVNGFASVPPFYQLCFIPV
Chain of Cytochrome P450 3A4 (Homo sapiens) (P08684 whole entry, looked up): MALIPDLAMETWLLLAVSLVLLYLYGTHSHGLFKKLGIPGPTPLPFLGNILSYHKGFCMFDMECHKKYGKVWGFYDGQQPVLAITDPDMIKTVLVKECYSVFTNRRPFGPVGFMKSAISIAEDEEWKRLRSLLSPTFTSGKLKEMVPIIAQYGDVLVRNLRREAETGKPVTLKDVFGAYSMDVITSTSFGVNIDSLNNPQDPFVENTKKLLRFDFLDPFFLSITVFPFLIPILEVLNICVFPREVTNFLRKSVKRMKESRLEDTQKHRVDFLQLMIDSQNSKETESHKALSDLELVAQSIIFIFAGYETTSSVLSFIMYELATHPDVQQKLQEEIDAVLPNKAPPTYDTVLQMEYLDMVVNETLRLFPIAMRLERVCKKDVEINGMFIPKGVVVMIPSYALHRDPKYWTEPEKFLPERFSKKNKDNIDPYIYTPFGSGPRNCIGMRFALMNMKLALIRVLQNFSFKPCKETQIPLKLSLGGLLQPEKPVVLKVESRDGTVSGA

CC(=O)c1ccc(O)c(C(N)=O)c1
inactive: outcome [1] | outcome [2] | outcome [3] | outcome [4] | outcome [5] | Potency [6] | outcome [7] | Potency [8] | Potency [9] | Potency [10] | Potency [11] | Potency [12] | Potency [13] | Potency [14]

CCCC(=O)C(CC)Sc1ccoc1C (stereo not given)
inactive: outcome [1] | outcome [2] | outcome [3] | outcome [4] | outcome [5] | Potency [6] | outcome [7] | Potency [8] | Potency [9] | Potency [13]

CC(C)(Sc1cc(C(C)(C)C)c(O)c(C(C)(C)C)c1)Sc1cc(C(C)(C)C)c(O)c(C(C)(C)C)c1
inactive: outcome [1] | outcome [2] | Potency [15] | outcome [4] | outcome [5] | Potency [6] | outcome [7] | outcome [16] | max activation [17] -1.55% | Potency [13]

CNCCc1ccccn1
inactive: outcome [1] | outcome [2] | Potency [15] | outcome [4] | outcome [5] | Potency [6] | outcome [7] | outcome [16] | Potency [8] | max activation [17] -1.65% | outcome [18] | outcome [19] | Potency [9] | Potency [10] | Potency [11] | Potency [12] | Potency [13] | Potency [14]

C=CCCCCCCCCOC(C)=O
inactive: outcome [1] | outcome [2] | outcome [3] | outcome [5] | Potency [6] | outcome [7] | outcome [16] | Potency [8] | Potency [9] | Potency [10] | Potency [11] | Potency [13] | Potency [14]

O=S(=O)(O)CC(O)CCl (stereo not given)
inactive: outcome [1] | outcome [2] | Potency [15] | outcome [4] | outcome [5] | Potency [6] | outcome [7] | outcome [16] | Potency [8] | Potency [9] | Potency [10] | Potency [11] | Potency [13] | Potency [14]

CC(=O)SC[C@@H](C)C(=O)N1CCC[C@H]1C(=O)N[C@@H](Cc1ccccc1)C(=O)O
inactive: outcome [1] | outcome [2] | Potency [15] | outcome [4] | outcome [5] | Potency [6] | outcome [7] | outcome [16] | Potency [8] | Potency [9] | Potency [10] | Potency [11] | Potency [13]

C[C@@H]1NC(=O)[C@@H](N)CNC(=O)[C@H](C2CCNC(N)=N2)NC(=O)/C(=C/NC(N)=O)NC(=O)[C@H](CNC(=O)C[C@@H](N)CCCN)NC1=O (stereo not given in full)
inactive: activity change, negative = cytotoxicity [1] -5.87% [at 0.29 µM] | activation [2] 2.64% [at 0.29 µM] | activation [15] -0.265% [at 0.218 µM] | activity change, negative = cytotoxicity [4] -2.73% [at 0.349 µM] | caspase activation [5] -1.07% [at 0.349 µM] | activity change, negative = cytotoxicity [6] 9.26% [at 0.349 µM] | caspase-3/7 activation [7] 0.0211% [at 0.349 µM] | activation [8] -4.64% [at 0.349 µM] | max activation [17] -6.29% | outcome [18] | outcome [19] | activity change, negative = inhibition [9] -6.52% [at 0.435 µM] | activity change, negative = inhibition [11] 3.32% [at 0.435 µM] | activity change, negative = inhibition [12] 10.4% [at 0.435 µM] | activity change, negative = inhibition [13] 0.491% [at 0.29 µM] | activity change, negative = inhibition [14] 1.92% [at 0.435 µM]

COC(C)(C)CC(C)=O
inactive: outcome [1] | outcome [2] | Potency [15] | outcome [4] | outcome [5] | Potency [6] | outcome [7] | Potency [8] | Potency [12] | Potency [13] | Potency [14]

O=Cc1ccc(C(=O)O)cc1
inactive: outcome [1] | outcome [2] | outcome [3] | outcome [5] | Potency [6] | outcome [7] | outcome [16] | Potency [8] | Potency [9] | Potency [10] | Potency [11] | Potency [12] | Potency [13] | Potency [14]

CC(O)C(CO)C(C)O (stereo not given)
inactive: outcome [1] | outcome [2] | Potency [15] | outcome [4] | outcome [5] | Potency [6] | outcome [16] | Potency [8] | Potency [9] | Potency [11] | Potency [13] | Potency [14]
active: Potency [10] 80.6 µM | Potency [12] 32.1 µM

CC1(C)C(=O)C(C)(C)C1=O
inactive: outcome [1] | outcome [2] | Potency [15] | outcome [4] | Potency [6] | outcome [7] | outcome [16] | Potency [8] | Potency [9] | Potency [10] | Potency [11] | Potency [12] | Potency [13]

NC(=O)CC[C@@H](N)C(=O)O
inactive: outcome [1] | outcome [2] | outcome [3] | outcome [4] | outcome [5] | Potency [6] | outcome [16] | max activation [17] 0.0386% | Potency [13]

CCCOc1ccc(C(=O)OCCN(CC)CC)cc1N
inactive: outcome [1] | outcome [2] | Potency [15] | outcome [4] | outcome [5] | Potency [6] | outcome [7] | outcome [16] | Potency [8] | Potency [10] | Potency [11] | Potency [13] | Potency [14]
active: Potency [9] 4.9 µM | Potency [12] 17.4 µM

NCC1CCC(C(=O)Oc2ccc(CCC(=O)O)cc2)CC1 (stereo not given)
inactive: outcome [1] | outcome [2] | outcome [3] | outcome [4] | outcome [5] | Potency [6] | outcome [16] | Potency [8] | max activation [17] -5.61% | outcome [18] | outcome [19] | Potency [9] | Potency [10] | Potency [11] | Potency [12] | Potency [13]

CC[C@@]1(c2ccccc2)NC(=O)N(C)C1=O
inactive: outcome [1] | outcome [2] | outcome [3] | outcome [5] | Potency [6] | outcome [7] | outcome [16] | Potency [8] | max activation [17] -0.191% | outcome [18] | outcome [19] | Potency [9] | Potency [11] | Potency [12] | Potency [13] | Potency [14]

CC(C)(C)c1ccc(N)cc1
inactive: outcome [1] | outcome [2] | Potency [15] | outcome [4] | outcome [5] | Potency [6] | outcome [7] | outcome [16] | Potency [9] | Potency [10] | Potency [12] | Potency [13]
active: Potency [8] 68.6 µM | Potency [14] 28.3 µM

CC(C)(C)NCC(O)COc1cccc2c1CCC(=O)N2 (stereo not given)
inactive: outcome [1] | outcome [2] | Potency [15] | outcome [4] | outcome [5] | Potency [6] | outcome [7] | outcome [16] | max activation [17] -2.26% | Potency [9] | Potency [11] | Potency [13] | Potency [14]

CCC(C)(C)C
inactive: outcome [1] | outcome [2] | outcome [3] | outcome [5] | Potency [6] | outcome [7] | outcome [16] | Potency [8] | Potency [9] | Potency [10] | Potency [13]
active: Potency [12] 37.7 µM
